# Test results taken from PubChem BioAssay (NCATS).
# Records with an inconclusive call do not appear. The source made the active and inactive calls. Unless noted, the call rests on the fitted dose curve; in most records, active means well fitted inhibition curve with a large enough effect; inconclusive means small, poorly fitted or top-dose-only effect; inactive means flat fitted curve, though single readings scatter.
# Key:
# [1] = qHTS drug screen for cell cycle checkpoint inhibitors in PARPi-resistant BRCA-mutant ovarian cancer cell lines. (AID 1963452; calls by dose curve); conditions: PEO1/OlaR viability, CellTiter-Glo luminescence, 96 h, stronger effect = lower value
# Procedure, shortened: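 PEO1, PEO4 and PEO1/OlaR ovarian cancer cells, 600 per well, exposed 96 h at 37C to a dilution series. Viability read by CellTiter-Glo luminescence, normalized to DMSO and empty wells; activity summarized as Z-AUC.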
# [2] = qHTS for identification of novel therapeutic agents for treatment of microphthalmiaassociated transcription factor (MiT) renal cell carcinoma (RCC) (AID 1963991; calls by dose curve; further: potency means the concentration at half of the fitted maximal effect); conditions: CellTiter-Glo, 48 h; for z-score: stronger effect = lower value
# Procedure, shortened: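 Curves over 11 concentrations were fitted to CellTiter-Glo luminescence, scaled between empty wells (0%) and DMSO (100%) viability. Cells were UOK109, UOK124 and UOK145 TFE3-fusion RCC lines at 500/well, exposed 48 hours at 37 C.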
# [3] = qHTS profiling for inhibitors of Plasmodium falciparum proliferation (AID 504749); further: potency means the concentration at half of the fitted maximal effect;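 on activity, negative = inhibition: 0% = DMSO vehicle and full inhibition = artemisinin control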; on all read-outs here: nearly all actives have a fitted effect of over 60% in size; conditions: P. falciparum in erythrocytes, SYBR Green DNA, 72 h; for activity, negative = inhibition: at 28.7 µM (top of the series)
# Procedure, shortened: (§1)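 Each compound contacts P. falciparum-infected red blood cells for 72 h at 37 C; lysis buffer (Tris, EDTA, saponin, Triton X, SYBR Green I) is added and fluorescence measured next morning; values normalized to controls.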
# 3D7 = experiment: as above; conditions: P. falciparum in erythrocytes, SYBR Green DNA, 72 h; series mostly up to 28.7 µM
# Procedure, shortened: as §1
# [4] = measured here: PEO1 parental Z-AUC
# [5] = TFE3-RCC UOK109 viability, measured here: UOK109 Z-AUC
# [6] = TFE3-RCC viability, measured here: UOK124 Z-AUC
# [7] = TFE3-RCC viability, measured here: UOK145 Z-AUC
compound,measurement,setting,value
Cc1cccc(C)c1NC(=O)CN1CCCC1=O,Z-AUC,[1],0.64 (inactive)
same,Z-AUC,[1]; [4],0.59
same,Z-AUC,[1]; measured here: PEO4 Z-AUC,1.08
same,z-score,[2]; [5],1.77
same,z-score,[2]; [6],0.0528
same,z-score,[2]; [7],0.844
COC1(CS(=O)c2ccccc2)CCN(CCc2c[nH]c3ccc(F)cc23)CC1 (configuration not stated),Z-AUC,[1],0.788 (inactive)
same,Z-AUC,[1]; [4],0.436
same,Z-AUC,[1]; measured here: PEO4 Z-AUC,0.362
O=c1[nH]c2ccccc2n1CCCN1CCC(n2c(=O)[nH]c3cc(Cl)ccc32)CC1,Z-AUC,[1],1.58 (inactive)
same,Z-AUC,[1]; [4],0.892
same,Z-AUC,[1]; measured here: PEO4 Z-AUC,0.827
same,Potency,[3]; parasite line A,11.2 µM (active)
C[C@@H]1O[C@@H](O[C@H]2C[C@@H](O)[C@]3(CO)[C@H]4[C@H](O)C[C@]5(C)[C@@H](C6=CC(=O)OC6)CC[C@]5(O)[C@@H]4CC[C@]3(O)C2)[C@H](O)[C@H](O)[C@H]1O,Z-AUC,[1],-1.08 (inactive)
same,Z-AUC,[1]; [4],-2.2
same,Z-AUC,[1]; measured here: PEO4 Z-AUC,-1.63
same,Potency,[2]; TFE3-RCC UOK109 viability,0.0166 µM (active)
same,z-score,[2]; [5],-3.9
same,z-score,[2]; [6],-2.36
same,z-score,[2]; [7],-3.38
Cc1cc(SCc2sc(-c3ccc(C(F)(F)F)c(F)c3)nc2C)ccc1OCC(=O)O,Z-AUC,[1],-0.925 (inactive)
same,Z-AUC,[1]; [4],-0.906
same,Z-AUC,[1]; measured here: PEO4 Z-AUC,-0.303
Cc1ccc(-c2nc3ccc(C)cn3c2CC(=O)N(C)C)cc1,"activity, negative = inhibition",[3]; parasite line A,-4.35% (inactive)
same,"activity, negative = inhibition",[3]; parasite line B,-1.84% (inactive)
same,Potency,3D7,inactive
Cc1ccc(S(=O)(=O)N[C@@H](CCCCN)C(=O)CCl)cc1,Potency,[3]; parasite line A,7.08 µM (active)
COc1ccc2c(c1OC)CN1CCc3cc4c(cc3C1C2)OCO4 (configuration not stated),z-score,[2]; [5],0.633
same,z-score,[2]; [6],0.605
same,z-score,[2]; [7],0.614
Cc1ncc(CNC(=O)N(CCCl)N=O)c(N)n1,"activity, negative = inhibition",[3]; parasite line A,6.89% (inactive)
same,"activity, negative = inhibition",[3]; parasite line B,3.28% (inactive)
same,Potency,3D7,inactive
CN(C)CCc1ccc(O)cc1,z-score,[2]; [5],2.07
same,z-score,[2]; [6],0.378
same,z-score,[2]; [7],0.923
same,"activity, negative = inhibition",[3]; parasite line A,-8.4% (inactive)
same,"activity, negative = inhibition",[3]; parasite line B,2.47% (inactive)
same,Potency,3D7,inactive
CN1C[C@H](CNC(=O)OCc2ccccc2)C[C@@H]2c3cccc4c3c(cn4C)C[C@H]21,Potency,[3]; parasite line A,7.08 µM (active)
O=C(NC(O)C(Cl)(Cl)Cl)NC(O)C(Cl)(Cl)Cl (configuration not stated),"activity, negative = inhibition",[3]; parasite line A,-1.71% (inactive)
same,"activity, negative = inhibition",[3]; parasite line B,6.79% (inactive)
same,Potency,3D7,inactive
CCN(CC)CCN1C(=O)CN=C(c2ccccc2F)c2cc(Cl)ccc21,"activity, negative = inhibition",[3]; parasite line A,-1.62% (inactive)
same,"activity, negative = inhibition",[3]; parasite line B,-4.36% (inactive)
same,Potency,3D7,inactive
CCCC(C)(COC(N)=O)COC(=O)NC(C)C (configuration not stated),z-score,[2]; [5],-0.172
same,z-score,[2]; [6],0.563
same,z-score,[2]; [7],0.256
same,"activity, negative = inhibition",[3]; parasite line A,8.09% (inactive)
same,"activity, negative = inhibition",[3]; parasite line B,15.9% (inactive)
same,Potency,3D7,inactive
c1ccc2c(c1)OCC(C1=NCCN1)O2 (configuration not stated),"activity, negative = inhibition",[3]; parasite line A,-17.7% (inactive)
same,"activity, negative = inhibition",[3]; parasite line B,-17.9% (inactive)
CC(=O)[C@H]1CC[C@H]2[C@@H]3CC[C@H]4C[C@](C)(O)CC[C@]4(C)[C@H]3CC[C@]12C,"activity, negative = inhibition",[3]; parasite line A,3.34% (inactive)
same,"activity, negative = inhibition",[3]; parasite line B,12.8% (inactive)
same,Potency,3D7,inactive
CC(C)NCC(O)c1ccccc1Cl (configuration not stated),Potency,[3]; parasite line B,11.2 µM (active)
COc1ccc(C(CN(C)C)C2(O)CCCCC2)cc1 (configuration not stated),"activity, negative = inhibition",[3]; parasite line A,4.2% (inactive)
same,"activity, negative = inhibition",[3]; parasite line B,-12.5% (inactive)
same,Potency,3D7,inactive
Clc1ccc(COC(Cn2ccnc2)c2ccc(Cl)cc2Cl)cc1 (configuration not stated),Potency,[3]; parasite line A,3.55 µM (active)
same,Potency,[3]; parasite line B,2.51 µM (active)
same,Potency,3D7,3.16 µM (active)
CCOP(=S)(OCC)Oc1cc(C)nc(C(C)C)n1,"activity, negative = inhibition",[3]; parasite line A,5.69% (inactive)
same,"activity, negative = inhibition",[3]; parasite line B,9.55% (inactive)
same,Potency,3D7,inactive
Oc1cc(Cl)ccc1Oc1ccc(Cl)cc1Cl,Potency,[3]; parasite line A,11.2 µM (active)
same,Potency,[3]; parasite line B,5.01 µM (active)
same,Potency,3D7,11.2 µM (active)
CC(C)(N)Cc1ccc(Cl)cc1,"activity, negative = inhibition",[3]; parasite line A,-1.24% (inactive)
same,"activity, negative = inhibition",[3]; parasite line B,1.12% (inactive)
same,Potency,3D7,inactive
CCN(CC)CCOC(=O)C(O)(c1ccccc1)c1ccccc1,"activity, negative = inhibition",[3]; parasite line A,9.85% (inactive)
same,"activity, negative = inhibition",[3]; parasite line B,-20.6% (inactive)
same,Potency,3D7,inactive
Oc1cccc2cccnc12,"activity, negative = inhibition",[3]; parasite line A,4.36% (inactive)
same,"activity, negative = inhibition",[3]; parasite line B,-11.6% (inactive)
same,Potency,3D7,inactive
Nc1ccncc1,"activity, negative = inhibition",[3]; parasite line A,15.2% (inactive)
same,"activity, negative = inhibition",[3]; parasite line B,1.68% (inactive)
same,Potency,3D7,inactive
CC1=C2C[C@@H]3[C@@H](CC=C4C[C@@H](O)CC[C@@]43C)[C@@H]2CC[C@]12O[C@H]1C[C@H](C)CN[C@H]1[C@H]2C,z-score,[2]; [5],0.302
same,z-score,[2]; [6],-0.274
same,z-score,[2]; [7],0.235
CC1NCCOC1c1ccccc1 (configuration not stated),"activity, negative = inhibition",[3]; parasite line A,8.85% (inactive)
same,"activity, negative = inhibition",[3]; parasite line B,5.03% (inactive)
same,Potency,3D7,inactive
CCOC(=O)C1(c2ccccc2)CCN(CCC(C#N)(c2ccccc2)c2ccccc2)CC1,Potency,[3]; parasite line A,2.51 µM (active)
same,Potency,[3]; parasite line B,3.16 µM (active)
same,Potency,3D7,2.51 µM (active)
CN1C(=S)CN=C(c2ccccc2)c2cc(Cl)ccc21,"activity, negative = inhibition",[3]; parasite line A,-4.94% (inactive)
same,"activity, negative = inhibition",[3]; parasite line B,2.35% (inactive)
same,Potency,3D7,inactive
O=C(O)c1ccc2[nH]cc(CCCCN3CC=C(c4ccccc4)CC3)c2c1,"activity, negative = inhibition",[3]; parasite line A,5.66% (inactive)
same,"activity, negative = inhibition",[3]; parasite line B,0.723% (inactive)
same,Potency,3D7,inactive
OCCOc1ccccc1,"activity, negative = inhibition",[3]; parasite line A,10.1% (inactive)
same,"activity, negative = inhibition",[3]; parasite line B,6.31% (inactive)
same,Potency,3D7,inactive
c1ccc(C2CC2)c(OCC2=NCCN2)c1,"activity, negative = inhibition",[3]; parasite line A,6.76% (inactive)
same,"activity, negative = inhibition",[3]; parasite line B,4.47% (inactive)
same,Potency,3D7,inactive
CCC1(C2=NCCN2)Cc2ccccc2O1 (configuration not stated),"activity, negative = inhibition",[3]; parasite line A,5.76% (inactive)
same,"activity, negative = inhibition",[3]; parasite line B,6.35% (inactive)
same,Potency,3D7,inactive
Oc1ccc(Cl)cc1Cc1ccccc1,"activity, negative = inhibition",[3]; parasite line A,-17.6% (inactive)
NP(N)(=O)NC(=O)c1ccc(F)cc1,"activity, negative = inhibition",[3]; parasite line A,-1.33% (inactive)
same,"activity, negative = inhibition",[3]; parasite line B,3.8% (inactive)
same,Potency,3D7,inactive
FC(F)(F)c1cccc(C2=CCN(CCc3ccc4ccccc4c3)CC2)c1,"activity, negative = inhibition",[3]; parasite line A,-13.7% (inactive)
same,"activity, negative = inhibition",[3]; parasite line B,-28.6% (inactive)
same,Potency,3D7,inactive
CN1CCN(C(=O)O[C@H]2c3nccnc3C(=O)N2c2ccc(Cl)cn2)CC1,"activity, negative = inhibition",[3]; parasite line A,-9.31% (inactive)
same,"activity, negative = inhibition",[3]; parasite line B,-0.974% (inactive)
same,Potency,3D7,inactive
CC[C@@H](CO)NC(=O)[C@@H]1C=C2c3cccc4[nH]cc(c34)C[C@H]2N(C)C1,"activity, negative = inhibition",[3]; parasite line A,17.2% (inactive)
same,"activity, negative = inhibition",[3]; parasite line B,1.58% (inactive)
same,Potency,3D7,inactive
Clc1cccc(N2CCNCC2)c1,"activity, negative = inhibition",[3]; parasite line A,9.32% (inactive)
same,"activity, negative = inhibition",[3]; parasite line B,8.49% (inactive)
same,Potency,3D7,inactive
